dFosB activator = activators of delta FosB homodimer, primary screen, biochemical, fluorescence polarization, TAMRA-CDK5 oligo, single point. purified delta FosB; percent of positive-control signal above neutral wells. activation, % at 25 µM. Protein FosB (Mus musculus), P13346. 0.99% of 340,000 active. AID 493131, 2011;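 active means mean activation above about 17%, with every replicate also reaching it, limit read from the data, passing the limit was not always enough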
INS-1E GSIS act = GLuc luminescence reporter in INS-1E cells, primary screen for activators of glucose-dependent secretion of insulin; AID 743287, 2014; activation, % at 16.6 µM; 0.61% of 370,000 active; INS-1E GLuc reporter insulin secretion, 2-3 h;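 active means lowest replicate activation of at least 40%, so every replicate reaches that level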;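 further: 0% = median of neutral control wells and 100% = median of IBMX positive control wells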
AF4-AF9 inh = inhibitors of AF4 peptide binding to AF9, primary screen, biochemical, AlphaScreen, biotin-AF4 peptide, FLAG-AF9, single point. AID 651704, 2012. inhibition, % at 10 µM. 0.47% of 350,000 active;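 active means every replicate reaching a set inhibition limit, whatever the replicate mean, cut at about 25% in these data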;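 further: 0% = plate neutral control median and 100% = total signal loss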
Target sequence (P42568 whole entry, looked up): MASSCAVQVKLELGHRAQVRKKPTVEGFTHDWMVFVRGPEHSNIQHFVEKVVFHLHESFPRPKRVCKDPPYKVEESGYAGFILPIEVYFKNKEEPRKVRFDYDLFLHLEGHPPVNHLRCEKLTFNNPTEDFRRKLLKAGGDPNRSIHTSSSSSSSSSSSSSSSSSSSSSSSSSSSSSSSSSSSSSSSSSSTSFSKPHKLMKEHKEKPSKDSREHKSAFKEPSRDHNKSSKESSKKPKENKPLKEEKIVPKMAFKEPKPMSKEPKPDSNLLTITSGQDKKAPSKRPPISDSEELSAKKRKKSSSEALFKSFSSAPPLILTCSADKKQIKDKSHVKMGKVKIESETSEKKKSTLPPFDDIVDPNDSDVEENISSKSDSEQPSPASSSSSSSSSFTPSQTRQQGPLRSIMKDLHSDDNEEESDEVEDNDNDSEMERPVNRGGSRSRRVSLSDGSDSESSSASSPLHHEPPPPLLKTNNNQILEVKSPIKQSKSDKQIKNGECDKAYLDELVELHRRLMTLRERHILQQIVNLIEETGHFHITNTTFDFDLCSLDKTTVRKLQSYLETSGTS
RAD54 inh = inhibitors of human RAD54 branch migration, primary screen, biochemical, fluorescence, single point. DNA repair and recombination protein RAD54-like (Homo sapiens), Q92698. RAD54 Holliday junction branch migration, FAM/BHQ fluorescence. inhibition, % at 10.4 µM. 0.14% of 360,000 active. AID 602329, 2012;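 active means mean normalized replicate activity at least 40 and at least half of replicates scoring 40 or more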;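 further: 0% = median of neutral control wells and 100% = median of positive control wells; inhibitors cause a drop in the FAM fluorescence signal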
RAD52 inh = RAD52 DNA annealing inhibitors, primary screen, biochemical, FRET, single point, set 2; DNA repair protein RAD52 homolog (Homo sapiens), P43351; inhibition, % at 18.7 µM; 0.46% of 360,000 active; recombinant RAD52 DNA annealing, FRET fluorescence;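 active means every replicate showing at least 50% inhibition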
DENV2 CPE = inhibitors of DENV2 cytopathic effect, primary screen, cell-based, plate reader, single concentration; DENV2-infected cells, cytopathic effect rescue; CPE inhibition, % at 9.99 µM; 1.7% of 350,000 active; AID 651640, 2012; in the data active means CPE inhibition above about 20%, passing the limit was not always enough; tested in BHK-21 cells;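 further: 0% = median of neutral control wells and 100% = median of positive control wells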
* marks the source's active call; other numbers are inactive results; ? = inconclusive; . = no result shown; ! = not confirmed by another sample. Shown are actives, neighbours in structure and some others; about 3.1% of the full set was active somewhere.

SMILES	dFosB activator	INS-1E GSIS act	AF4-AF9 inh	RAD54 inh	RAD52 inh	DENV2 CPE
C[C@H](CO)N1C[C@H](C)[C@H](CN(C)C(=O)CCN2CCCCC2)Oc2ncc(C#CCN(C)C)cc2C1=O	.	-11	-2	-11	-2	10
Cc1nc2ccccc2c(=O)n1/N=C/c1ccco1	-6	.	-1	3	-10	16
Cc1nc2ccccc2c2oc(C(=O)N3CCCC(C)C3)cc12 (stereo not drawn)	-21	46*	-2	-2	-10	-2
Cn1c(=O)[nH]c(=O)c2c1nc(N1CCCC1)n2CCO	1	0	1	-4	-2	10
COc1ccc(CCN(C)C(=O)CSc2nc3ccccc3c(=O)n2CC2CCCO2)cc1OC (stereo not drawn)	-9	19	7	-11	-8	21*
CC(C)c1ccc(OCC(=O)NC(C)c2ccccc2)cc1 (stereo not drawn)	-8	.	-6	-13	-3	5
COCCNc1nc(Oc2cccc(F)c2)c2sccc2n1	.	11	2	-10	-10	-8
Cc1ccc(Cn2cc(CN3CC(N4CCSCC4)CS3(=O)=O)nn2)cc1 (stereo not drawn)	.	-4	-1	.	0	31*
C[C@@H]1CN([C@@H](C)CO)C(=O)c2cc(NS(=O)(=O)c3ccc(Cl)cc3)ccc2O[C@H]1CN(C)CC1CC1	.	-1	6	-2	1	29*
C[C@H](CO)N1C[C@H](C)[C@H](CN(C)Cc2ccc3c(c2)OCO3)Oc2cc(-c3cccc(C(=O)N(C)C)c3)ccc2S1(=O)=O	.	-15	2	-3	1	-3
COc1ccccc1-c1cnc2c(c1)C(=O)N([C@H](C)CO)C[C@@H](C)[C@@H](CN(C)C(C)=O)O2	.	42*	-3	-2	22	-6
CO[C@@H]1CN(C)C(=O)c2ccc(NC(=O)C3CC3)cc2OC[C@@H](C)N(Cc2cccnc2)C[C@@H]1C	.	7	-2	-3	1	-1
O=C(Cn1cnc2sc(-c3ccccc3)cc2c1=O)NCc1ccco1	-4	.	.	-6	.	.
Cc1ccccc1-c1csc(C(C)(O)c2ccccc2)n1 (stereo not drawn)	.	.	-6	0	4	31*
O=S(=O)(c1ccc(=S)[nH]c1)N1CCN(Cc2ccccc2)CC1	6	-4	-3	8	-17	25*
CCC(=O)N1CC2(C1)[C@@H](c1ccccc1)[C@@H](CO)N2S(=O)(=O)Cc1ccccc1	.	1	-1	.	0	-11
Cc1nc(NC(=O)c2cccc(-c3cc4ccccc4oc3=O)c2)ccc1Br	168*	73*	.	.	.	.
COc1ccc(CNc2nn3c(-c4cccc(C(=O)N(C)C)c4)cnc3s2)cc1	.	26	-2	-2	-7	0
CCCC(=O)Nc1ccc2c(c1)C(=O)N(C)C[C@@H](OC)[C@H](C)CN(Cc1ccncc1)[C@@H](C)CO2	.	4	.	.	.	.
CCc1nc2ccc(C(=O)NCCCN3CCCC3=O)cn2c1N(CCC(C)C)CCN(C)C	.	49*	-2	7	-10	15
C[C@@H]1CN([C@H](C)CO)C(=O)c2cc(C#Cc3ccc(F)cc3)cnc2O[C@@H]1CN(C)C(=O)c1ccccc1F	.	-29	1	-5	2	45*
CCN(CC)C(=O)Cn1c(=O)oc2ccccc21	-6	42*	-2	.	2	1
CC(=O)Nc1ccc(OCCCN2CCC(C(O)(c3ccccc3)c3ccccc3)CC2)cc1	.	-41	5	.	7	34*
O=C(Nc1cccc(Cl)c1)N[C@@H]1CC[C@H](CCNC(=O)C2CCOCC2)O[C@H]1CO	.	0	-1	-2	3	19
COc1ccc(S(=O)(=O)N(C)C[C@@H]2Oc3ccc(NC(=O)Nc4cccc5ccccc45)cc3C(=O)N([C@@H](C)CO)C[C@@H]2C)cc1	.	-1	0	.	15	?
SMILES	dFosB activator	INS-1E GSIS act	AF4-AF9 inh	RAD54 inh	RAD52 inh	DENV2 CPE
CCCNC(=O)c1nnsc1S(=O)c1ccc(Cl)cc1 (stereo not drawn)	-5	115*	0	.	8	-2
O=c1cc(-c2ccc(O)c(O)c2)oc2cc(O[C@@H]3O[C@H](CO)[C@@H](O)[C@H](O)[C@H]3O)cc(O)c12	19*	.	.	45	.	.
COC(=O)C[C@@H]1C[C@@H]2c3cc(NC(=O)Cc4ccncc4)ccc3O[C@@H]2[C@H](CO)O1	.	-1	2	2	-15	2
CCOc1ccc(-n2c(SCC(N)=O)nc3c([nH]c4ccccc43)c2=O)cc1	-10	-2	1	-12	-13	6
Cc1ccc(S(=O)(=O)Nc2ccccc2N2CCCCC2)cc1	-3	5	-2	3	1	-1
CNc1nc(SCc2ccccc2)nc(N2CCOCC2)n1	0	50*	.	3	.	.
O=C(Nc1ccccc1F)N[C@@H]1CC[C@H](CCNS(=O)(=O)c2ccc(F)cc2)O[C@@H]1CO	.	-2	-1	-1	-1	-2
Cc1cccc(S(=O)(=O)N[C@@H]2CC[C@@H](CCNC(=O)Nc3cc(F)ccc3F)O[C@@H]2CO)c1	.	-1	5	1	-1	39*

Assay outcomes from PubChem BioAssay.
